# Reference: PubChem BioAssay (NCATS)
# Results filed as inconclusive are left out. The source made the active and inactive calls. The call rests on the fitted dose curve; in most records, active means well fitted curve in the direction sought with a large enough effect; inconclusive means small, poorly fitted or top-dose-only effect, or another doubt; inactive means no such curve, though single readings can be large; an effect the other way counts as inactive or inconclusive.
# Assays:
# [1] = Quantitative High-Throughput drug screen in 47 multiple myeloma cell lines against the NCATS MIPE library collection: PCM6_Riken cell viability assay (AID 1919870); details: CellTiter-Glo ATP, 48 h; series mostly up to 45.8 µM; further: nearly all actives have a fitted effect of over 30% in size; further: potency means the concentration at half of the fitted maximal effect
# Procedure, shortened: (§1)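 Inhibition of viability over 48 h was scored by ATP content (CellTiter-Glo) in 500-cell wells. Zero and full viability were defined by media-only and DMSO-only wells.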
# [2] = Quantitative High-Throughput drug screen in 47 multiple myeloma cell lines against the NCATS MIPE library collection: RPMI8226_ATCC cell viability assay (AID 1919871); details: RPMI8226 myeloma viability, CellTiter-Glo ATP luminescence, 48 h; series mostly up to 45.8 µM; further: nearly all actives have a fitted effect of over 30% in size; further: potency means the concentration at half of the fitted maximal effect
# Procedure, shortened: as §1
# [3] = Quantitative High-Throughput drug screen in 47 multiple myeloma cell lines against the NCATS MIPE library collection: KMS11_JCRBsus cell viability assay (AID 1919873); details: KMS11 myeloma viability, CellTiter-Glo ATP luminescence, 48 h; series mostly up to 45.8 µM; further: nearly all actives have a fitted effect of over 50% in size; further: potency means the concentration at half of the fitted maximal effect
# Procedure, shortened: as §1
# [4] = Quantitative High-Throughput drug screen in 47 multiple myeloma cell lines against the NCATS MIPE library collection: KMS28BM_JCRB cell viability assay (AID 1919874); details: CellTiter-Glo ATP, 48 h; series mostly up to 45.8 µM; further: nearly all actives have a fitted effect of over 35% in size; further: potency means the concentration at half of the fitted maximal effect
# Procedure, shortened: as §1
# [5] = Quantitative High-Throughput drug screen in 47 multiple myeloma cell lines against the NCATS MIPE library collection: OPM2_DSMZ cell viability assay (AID 1919872); details: OPM2 myeloma viability, CellTiter-Glo ATP luminescence, 48 h; series mostly up to 45.8 µM; further: nearly all actives have a fitted effect of over 30% in size; further: potency means the concentration at half of the fitted maximal effect
# Procedure, shortened: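 Approved and investigational drugs from MIPE 4.0 were added by pin tool to 500 cells per well. After 48 hours at 37C, ATP-based CellTiter-Glo luminescence indicated remaining viability.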
# [6] = target: Cytochrome P450 3A4 (Homo sapiens) (UniProt P08684); test: qHTS for inhibitors of CYP3A4 against the NCATS DSHEA and TCM libraries (AID 1919971); details: recombinant CYP3A4 enzyme activity, luminescence qHTS; series mostly up to 34.1 µM;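 further: inhibition lowers luminescence from luciferin made by CYP3A4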
# Procedure, shortened: (§2)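 Read-out is luminescence after P450-Glo detection (30 min, RT). Before that: 15 min compound–enzyme preincubation, then 30-45 min reaction with 1x NADPH regeneration solution, substrate concentration isoform-specific.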
# [7] = target: Cytochrome P450 2C19 (Homo sapiens) (UniProt P33261); test: qHTS for inhibitors of CYP2C19 against the NCATS DSHEA and TCM libraries (AID 1919974); details: CYP2C19 enzyme inhibition, luminescence qHTS; series mostly up to 34.1 µM;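 further: luminescence from luciferin released by CYP2C19 oxidation of a pro-luciferin substrate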
# Procedure, shortened: as §2
# [8] = KB-3-1 P-gp reporter qHTS against the NCATS DSHEA and TCM libraries (AID 1919975); details: KB-3-1 parental cells, CellTiter-Glo luminescence viability, 72 h; series mostly up to 26.1 µM
# Procedure, shortened: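 72 h exposure of KB-3-1 cells (DMEM, 10% FBS) to DSHEA/TCM samples, concentration-response; cell viability measured as CellTiter-Glo luminescence after 30 min at room temperature.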
# Cytochrome P450 2C19 (Homo sapiens), sequence (P33261 whole entry, looked up): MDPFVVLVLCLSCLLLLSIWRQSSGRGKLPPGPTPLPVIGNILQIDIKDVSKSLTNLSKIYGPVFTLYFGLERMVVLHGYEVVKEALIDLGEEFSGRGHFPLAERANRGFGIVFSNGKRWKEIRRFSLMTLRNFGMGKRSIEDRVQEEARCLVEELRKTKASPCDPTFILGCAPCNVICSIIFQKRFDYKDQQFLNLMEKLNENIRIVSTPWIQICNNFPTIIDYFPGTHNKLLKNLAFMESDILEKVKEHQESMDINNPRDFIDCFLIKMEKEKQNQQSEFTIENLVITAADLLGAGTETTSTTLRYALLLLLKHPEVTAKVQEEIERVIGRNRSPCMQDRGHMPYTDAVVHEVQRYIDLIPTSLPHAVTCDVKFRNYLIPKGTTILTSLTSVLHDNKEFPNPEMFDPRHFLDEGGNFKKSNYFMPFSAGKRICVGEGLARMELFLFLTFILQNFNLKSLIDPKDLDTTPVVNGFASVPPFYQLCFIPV
# Cytochrome P450 3A4 (Homo sapiens), sequence (P08684 whole entry, looked up, canonical isoform): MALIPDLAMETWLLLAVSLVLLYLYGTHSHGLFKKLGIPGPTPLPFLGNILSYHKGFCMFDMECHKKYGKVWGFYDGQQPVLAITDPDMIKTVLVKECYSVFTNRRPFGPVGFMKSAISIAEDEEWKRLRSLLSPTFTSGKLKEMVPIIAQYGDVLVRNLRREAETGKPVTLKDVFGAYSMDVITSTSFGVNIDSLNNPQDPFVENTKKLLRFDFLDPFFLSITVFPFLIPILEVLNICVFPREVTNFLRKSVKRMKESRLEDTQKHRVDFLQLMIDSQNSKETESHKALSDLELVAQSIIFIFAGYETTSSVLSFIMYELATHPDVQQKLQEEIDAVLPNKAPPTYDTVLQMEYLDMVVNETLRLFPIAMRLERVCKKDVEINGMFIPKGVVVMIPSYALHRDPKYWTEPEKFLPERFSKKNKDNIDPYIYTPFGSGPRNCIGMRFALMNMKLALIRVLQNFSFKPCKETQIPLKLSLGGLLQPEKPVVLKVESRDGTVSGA
smiles,measurement,setting,value
CCCCCCCCCCCC(CC1OC(=O)C1CCCCCC)OC(=O)C(CC(C)C)NC=O (stereo not given),Potency,[1],4.69 µM (active)
same,Potency,[2],18.7 µM (active)
same,Potency,[3],inactive
same,Potency,[4],inactive
NC1=N[C@H]2[C@H](CS[C@H]2CCCCC(=O)O)N1,Potency,[1],inactive
same,Potency,[5],inactive
same,Potency,[3],inactive
same,Potency,[4],inactive
COc1cc(C[C@@H](CO)[C@H](CO)Cc2ccc(O)c(OC)c2)ccc1O,Potency,[1],0.132 µM (active)
same,Potency,[5],inactive
same,Potency,[3],inactive
same,Potency,[4],inactive
OCCNC1CCCc2c1[nH]c1ccc(-c3ccccc3)cc21 (stereo not given),Potency,[1],11.8 µM (active)
same,Potency,[2],26.4 µM (active)
same,Potency,[3],2.96 µM (active)
same,Potency,[4],20.9 µM (active)
CCN(CC)CCCCNc1ncc2c(n1)N(C)C(=O)N(c1c(Cl)c(OC)cc(OC)c1Cl)C2,Potency,[1],16.6 µM (active)
same,Potency,[2],14.8 µM (active)
same,Potency,[3],20.9 µM (active)
same,Potency,[4],11.8 µM (active)
CC(=O)O[C@H]1C[C@@H]2CC[C@H]3[C@H]4C[C@H]([N+]5(C)CCCCC5)[C@@H](OC(C)=O)[C@@]4(C)CC[C@@H]3[C@@]2(C)C[C@H]1N1CCCCC1,Potency,[1],inactive
same,Potency,[2],inactive
same,Potency,[3],inactive
same,Potency,[4],inactive
CCc1c(O)cc(O)c(C(=O)c2ccc(OCCN3CCOCC3)c(OC)c2)c1CC(=O)N(CCOC)CCOC,Potency,[1],1.32 µM (active)
same,Potency,[5],1.05 µM (active)
same,Potency,[3],0.935 µM (active)
same,Potency,[4],1.32 µM (active)
O=c1c(O)c(-c2ccc(O)c(O)c2)oc2cc(O)ccc12,Potency,[1],9.35 µM (active)
same,Potency,[5],23.5 µM (active)
CCCNS(=O)(=O)Nc1ncnc(OCCOc2ncc(Br)cn2)c1-c1ccc(Br)cc1,Potency,[1],inactive
same,Potency,[5],inactive
same,Potency,[3],inactive
same,Potency,[4],inactive
C=C(C)[C@@H]1CC[C@]2(C)CC[C@]3(C)[C@H](CC[C@@H]4[C@@]5(C)CC[C@H](O)C(C)(C)[C@H]5CC[C@]43C)[C@@H]12,Potency,[1],inactive
same,Potency,[5],inactive
same,Potency,[3],inactive
Nc1ccc(C(=O)Nc2cccc(-c3nc(N4CCOCC4)c4oc5ncccc5c4n3)c2)cn1,Potency,[1],5.9 µM (active)
same,Potency,[5],5.26 µM (active)
same,Potency,[3],6.62 µM (active)
same,Potency,[4],26.4 µM (active)
N#CC(=Cc1ccc(O)c(O)c1)C(=O)NCc1ccccc1,Potency,[1],10.5 µM (active)
same,Potency,[5],inactive
CCCCCCCCCCCCCCCC(=O)OC[C@@H](NC(=O)C(Cl)Cl)[C@H](O)c1ccc([N+](=O)[O-])cc1,Potency,[1],inactive
same,Potency,[5],inactive
same,Potency,[3],inactive
CC(C)Oc1ccc(C(=O)N[C@H](CNC(=O)CN(C)C)Cc2ccc(-c3cn4cccc([C@H](C)O)c4n3)cc2)cc1Cl,Potency,[1],23.5 µM (active)
same,Potency,[5],1.48 µM (active)
same,Potency,[3],0.132 µM (active)
same,Potency,[4],1.66 µM (active)
NS(=O)(=O)OC[C@@H]1C[C@@H](n2ccc3c(N[C@H]4CCc5ccccc54)ncnc32)C[C@H]1O,Potency,[1],6.62 µM (active)
same,Potency,[5],inactive
same,Potency,[3],0.296 µM (active)
Cn1cnc2c(F)c(Nc3ccc(Br)cc3F)c(C(=O)NOCCO)cc21,Potency,[1],inactive
same,Potency,[2],inactive
same,Potency,[3],inactive
same,Potency,[4],inactive
CN(C)CCN1C(=O)c2cccc3cc(N)cc(c23)C1=O,Potency,[1],16.6 µM (active)
same,Potency,[2],16.6 µM (active)
same,Potency,[3],16.6 µM (active)
same,Potency,[4],16.6 µM (active)
NC(=O)N1CCC(CC(=O)N2CCC([C@H]3c4ncc(Br)cc4CCc4cc(Cl)cc(Br)c43)CC2)CC1,Potency,[1],20.9 µM (active)
same,Potency,[2],16.6 µM (active)
same,Potency,[3],10.5 µM (active)
same,Potency,[4],20.9 µM (active)
OCC(O)C(O)C(O)CO (stereo not given),Potency,[1],inactive
same,Potency,[5],inactive
O=C(O)c1ccc(Nc2ncc3c(n2)-c2ccc(Cl)cc2C(c2c(F)cccc2F)=NC3)cc1,Potency,[1],16.6 µM (active)
same,Potency,[2],14.8 µM (active)
same,Potency,[3],0.132 µM (active)
CC(C=CC=C(C)C=CC1=C(C)CCCC1(C)C)=CC=CC=C(C)C=CC=C(C)C=CC1=C(C)CCCC1(C)C,Potency,[1],23.5 µM (active)
same,Potency,[5],inactive
C[C@H](CCC(=O)O)[C@H]1CCC2C3C[C@H](O)[C@@H]4C[C@H](O)CC[C@]4(C)C3CC[C@@]21C (stereo not given in full),Potency,[1],inactive
same,Potency,[2],inactive
same,Potency,[5],inactive
same,Potency,[4],inactive
C[C@]12C=CC(=O)N[C@@H]1CC[C@H]1[C@H]3CC[C@@H](C(=O)Nc4cc(C(F)(F)F)ccc4C(F)(F)F)[C@@]3(C)CC[C@@H]12,Potency,[1],4.69 µM (active)
same,Potency,[5],10.5 µM (active)
same,Potency,[3],inactive
COC1=C(OC)C(=O)C(CC=C(C)CCC=C(C)CCC=C(C)CCC=C(C)CCC=C(C)CCC=C(C)CCC=C(C)CCC=C(C)CCC=C(C)CCC=C(C)C)=C(C)C1=O,Potency,[1],inactive
same,Potency,[5],inactive
Nc1ncn([C@@H]2O[C@H](CO)[C@@H](O)[C@@H]2O)c(=O)n1,Potency,[1],8.33 µM (active)
same,Potency,[5],14.8 µM (active)
same,Potency,[3],14.8 µM (active)
same,Potency,[4],16.6 µM (active)
C[C@@]12C[C@@]3(O)O[C@@H](O1)[C@]1(COC(=O)c4ccccc4)[C@@H]3C[C@@]12O[C@@H]1O[C@H](CO)[C@@H](O)[C@H](O)[C@@H]1O,Potency,[1],inactive
same,Potency,[2],inactive
same,Potency,[5],inactive
same,Potency,[4],inactive
same,Potency,[6],inactive
same,outcome,[7],inactive
same,outcome,[8],inactive
N#Cc1c(C2CCNCC2)cc(-c2c(O)cccc2OCC2CC2)nc1N,Potency,[1],8.33 µM (active)
same,Potency,[2],20.9 µM (active)
same,Potency,[3],18.7 µM (active)
